# In PubChem BioAssay (Tox21):
# A number with no mark means an inactive call. Calls of active or inactive are those of the source. The call rests on the fitted dose curve; in most records, active means well fitted curve in the direction sought with a large enough effect in the repeat runs; inconclusive means weak or mixed curves; inactive means flat fitted curve, though single readings scatter.
# Assay: qHTS assay to test for compound auto fluorescence at 460 nm (blue) in HEK293 cell free culture (AID 720681)
# Conditions: cell-free medium, autofluorescence 405/460 nm (blue); series mostly up to 91.3 µM; fluorescence, % of fluorescent control: at the top concentration
# Text: U.S. Tox21 Program National Center for Advancing Translational Sciences [NCATS] NIH Chemical Genomics Center [NCGC] U.S. Environmental Protection Agency [EPA] National Institutes of Environmental Health Sciences [NIEHS] National Toxicology Program [NTP] U.S. Food and Drug Administration [FDA] Tox21 Assay Overview: Compound auto fluorescence often interferes with screening of the compound library against various biological targets and signaling pathways. Some of these compounds may have fluorophoric properties. Such properties may interfere with the assay outputs resulting in false positives and/or negatives. To decrease such complications and ensure the compound activities are relevant in terms of biological response, the Tox21 10K compound library was screened for auto fluorescence. From the fluorophores used as reporter signals in our screening assays, the auto fluorescence equivalencies of compounds against three fluorophores have been evaluated: Triamterene, Fluorescein and Rose Bengal sodium for blue, green and red fluorescence, respectively. The fluorescence intensities were measured using Excitation/Emission wavelengths at 405/460nm, 485/535nm and 540/590nm for blue, green and red labels, respectively. This assay includes the blue fluorescence data.
# Tox21 Assay Protocol Summary: 5 uL of culture medium (DMEM containing 10% FBS) per well was dispensed into black wall/clear bottom 1536-well plates using a Multidrop Combi Dispenser (ThermoFisher Scientific, Waltham, MA). After 23 nL compound or DMSO vehicle was transferred into assay plate by a pintool work station (Kalypsys, San Diego, CA), fluorescence intensities in the assay plates were measured by an Envision (PerkinElmer, Shelton, CT) plate reader using three labels for measuring blue, green and red fluorescence at […] 460, 535 and 590nm respectively.
# On the % scale 0 is the no-effect control and ±100 the full control effect.
Structure (SMILES),outcome,"fluorescence, % of fluorescent control [%]"
CC1(C)OC[C@@H]2O[C@@]3(C(=O)O)OC(C)(C)O[C@H]3[C@@H]2O1,inactive,–
Cc1ccc(C(C)C)c(O)c1,inactive,–
CC(=O)CCC=C(C)C,inactive,–
O=C(O)c1ccccc1C(=O)O,inactive,–
CC(C)OP(=O)(CP(=O)(OC(C)C)OC(C)C)OC(C)C,–,0.0661
CCOC(=O)c1ccc(N)cc1,inactive,–
CC(C)OC(=O)COc1ccc(Cl)cc1Cl,inactive,–
Cc1ccc2ncccc2c1,inactive,–
C=CCCCCCCCCC(=O)O,inactive,–
C=C(C)CNCC,inactive,–
Cc1ccc([N+](=O)[O-])cc1S(=O)(=O)O,inactive,–
C[C@]12CCC(=O)C=C1CC[C@@H]1[C@@H]2[C@@H](O)C[C@@]2(C)[C@H]1CC[C@]2(O)C(=O)CO,inactive,–
CCCCCCCCCCO,inactive,–
C=CC[N+](C)(C)CC=C,inactive,–
O=S(=O)(O)c1ccccc1,inactive,–
CC1(C)S[C@@H]2[C@H](NC(=O)COc3ccccc3)C(=O)N2[C@H]1C(=O)O,inactive,–
CCNc1ccccc1,inactive,–
C=CC(C)CCCC(C)(C)O (stereo not given),inactive,–
CCc1ccccc1CC,inactive,–
CCCCOC(=O)c1ccc(N)cc1,inactive,–

Structure (SMILES),outcome,"fluorescence, % of fluorescent control [%]"
CN(C)CCOC(=O)COc1ccc(Cl)cc1,inactive,–
CCOCCOCCOCCO,inactive,–
CC(=O)OC1CC(C)OC(C)O1 (stereo not given),inactive,–
O=C(OCC1CCC2OC2C1)C1CCC2OC2C1 (stereo not given),inactive,–
CCCCC(C=O)CC (stereo not given),inactive,–
CCOC(=O)n1ccn(C)c1=S,inactive,–
CC(C)(C)c1cc(Cc2cc(C(C)(C)C)c(O)c(C(C)(C)C)c2)cc(C(C)(C)C)c1O,inactive,–
CN/C(=C\[N+](=O)[O-])NCCSCc1csc(CN(C)C)n1,inactive,–
Nc1nc(N)nc(-c2ccccc2)n1,inactive,–
C=CCc1ccc(OC)c(OC)c1,inactive,–
O=C1C(c2[nH]c3ccccc3c2O)=Nc2ccccc21,inactive,–
Cc1ccc(S(=O)(=O)N=C=O)cc1,inactive,–
CCCCCC(=O)O,inactive,–
c1ccc(Oc2ccccc2)cc1,inactive,–
O=[N+]([O-])c1ccc2nc[nH]c2c1,inactive,–
CC(=O)CC(C)(C)O,inactive,–
CC(C)c1cccc(C(C)C)c1,inactive,–
C=Cc1ccc(C)cc1,inactive,–
NCCCCCCN,inactive,–
CCO[Si](CCC#N)(OCC)OCC,inactive,–
